28 compounds from PubChem BioAssay (NCATS) can be followed below.

The structures appear in SMILES notation. Values without a mark were called inactive. Results filed as inconclusive are left out. The source made the active and inactive calls. Calls come from the whole dose curve; as a rule, active = well fitted curve in the direction sought with a large enough effect; inconclusive = small, poorly fitted or top-dose-only effect, or another doubt; inactive = no such curve, though single readings can be large; an effect the other way counts as inactive or inconclusive.

The target in assay [1] is Glutathione peroxidase 1 (Homo sapiens) (UniProt P07203). The assay is described as follows: Primary qHTS Assay for Inhibitors of Recombinant Selenoprotein Glutathione Peroxidase 1 (GPX1) (AID 1845191). Note: nearly all actives have a fitted effect of over 65% in size. In outline:
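Recombinant GPX1 (10 nM final) was preincubated with compound for 30 min at room temperature, then reacted with 1 mM GSH, 0.5 mM CHP, 0.5 mM NADPH and 100 nM glutathione reductase; NADPH fluorescence (340/450 nm) was read at 0 and 15 min.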
A general note: qHTS replaces the single test concentration by a dilution series.

Assay [2] deals with Phospholipid hydroperoxide glutathione peroxidase GPX4 (Homo sapiens) (UniProt P36969). The assay is described as follows: Primary qHTS Assay for Inhibitors of Recombinant Selenoprotein Glutathione Peroxidase 4 (GPX4) (AID 1845192). For activity change, negative = inhibition: series mostly up to about 50 µM; % is set by controls: 0 for no effect and ±100 for the full control effect. Note: nearly all actives have a fitted effect of over 65% in size. Note: potency is the fitted concentration of half-maximal effect. The procedure, abridged:
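GR-coupled readout: 100 nM GR, 1 mM GSH, 0.5 mM NADPH; NADPH fluorescence (ex 340/em 450 nm) read at t=0 and after 15 min RT. GPX4 200 nM, preincubated 30 min with compound; substrate 0.5 mM CHP.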

Assay [3] is described as follows: Quantitative High-Throughput drug screen in 47 multiple myeloma cell lines against the NCATS MIPE library collection: FR4_PLB cell viability assay (AID 1918924; note: nearly all actives have a fitted effect of over 35% in size; note: potency is the fitted concentration of half-maximal effect). In outline:
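CellTiter-Glo luminescence (ATP) after 48 h compound exposure, 37C/5% CO2; 500 cells/well; MIPE 4.0 approved/investigational drugs pinned in; DMSO = 100%, media only = 0% viability.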

In assay [4] the target is Luciferin 4-monooxygenase (Photinus pyralis) (UniProt P08659). The assay is described as follows: Primary firefly luciferase (FLuc) qHTS assay for identification of artifact compounds. (AID 1845220).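 For activity change, negative = inhibition: series mostly up to about 54 µM; plate controls were DMSO vehicle for no effect and no enzyme for full effect.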 Note: nearly all actives have a fitted effect of over 60% in size. In outline:
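Reaction readout was CCD-imaged luminescence, taken 5 min after adding 10 nM purified firefly enzyme to compound-treated wells holding 10 uM luciferin and ATP in pH 7.6 buffer.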

Assay [5] is described as follows: Primary fluorescence-based thiol-reactive (MSTI) qHTS assay for identification of artifact compounds. (AID 1845221). Note: nearly all actives have a fitted effect of over 65% in size. Note: potency is the fitted concentration of half-maximal effect. In outline: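 Thiol-reactive compounds detected by quenching of 4 uM MSTI fluorescence (525/598 nm) after 1 h room-temperature dark incubation in PBS pH 7.4, 2% DMSO. qHTS titration; percent inhibition Hill-fitted against Acetyl-MSTI/MSTI controls.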

The subject of assay [6] is Nanoluciferase (engineered Oplophorus gracilirostris luciferase). The assay is described as follows: Primary Nanoluciferase (NLuc) qHTS assay for identification of artifact compounds. (AID 1845222).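 Note: NLuc secreted into diluted conditioned medium of S16 cells; series mostly up to about 54 µM; 0% = DMSO and -100% = no enzyme.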 The procedure, abridged:
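Concentration-response data were obtained by luminescence after 5 min with Nano-Glo substrate at 1:100. The enzyme was diluted S16 NLuc-expressing cell medium, preincubated with compound for 15 min at RT. Curves were fitted with a 4-parameter Hill model.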

Assay [7] in a line: Primary redox qHTS assay for identification of artifact compounds. (AID 1845223). In outline: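 Amplex Red (25 uM) and HRP (250 mU/mL) in HBSS, with compounds for 15 min, then 250 uM DTT for 30 min, room temperature, dark. Fluorescence 525/598 nm read; normalized to DMSO and 10 uM DA3003; Hill fit.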

Chain of Phospholipid hydroperoxide glutathione peroxidase GPX4 (Homo sapiens) (P36969 whole entry, looked up): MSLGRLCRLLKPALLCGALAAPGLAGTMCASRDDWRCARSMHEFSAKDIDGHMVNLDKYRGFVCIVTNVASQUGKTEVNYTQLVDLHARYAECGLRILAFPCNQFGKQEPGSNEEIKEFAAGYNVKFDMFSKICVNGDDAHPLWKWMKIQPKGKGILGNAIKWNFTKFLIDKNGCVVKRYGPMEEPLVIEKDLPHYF
Chain of Glutathione peroxidase 1 (Homo sapiens) (P07203 whole entry, looked up): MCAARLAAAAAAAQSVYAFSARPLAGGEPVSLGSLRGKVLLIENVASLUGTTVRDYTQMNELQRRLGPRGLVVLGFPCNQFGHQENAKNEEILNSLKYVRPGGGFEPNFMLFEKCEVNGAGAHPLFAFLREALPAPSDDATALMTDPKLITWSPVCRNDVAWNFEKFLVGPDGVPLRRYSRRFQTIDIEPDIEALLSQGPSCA

As to `Cn1cncc1[C@@](N)(c1ccc(Cl)cc1)c1ccc2c(c1)c(-c1cccc(Cl)c1)cc(=O)n2C`, the Potency entry in assay [1] and in assay [2] was “inactive” each time. Besides, in assay [3], the Potency is 20.9 µM (active).
As for `Cn1cc(-c2ccncc2)c(-c2ccc(OCc3ccc4ccccc4n3)cc2)n1`, the Potency result in assay [2], in assay [4], in assay [5] and in assay [6] was “inactive” throughout.
On to `COc1cc2ncn(-c3cc(OCc4ccccc4C(F)(F)F)c(C(N)=O)s3)c2cc1OC`, for which the Potency entry in assay [1] and in assay [2] was “inactive” each time. In addition, the Potency in assay [3] was 5.26 µM (active).
As for `Nc1nc(-c2nn(Cc3ccccc3F)c3ncccc23)nc(N)c1N1CCOCC1`, in assay [2], the Potency result was “inactive”.
For `C=CC(=O)Nc1cccc(Oc2nc(Nc3ccc(N4CCN(C)CC4)cc3OC)ncc2Cl)c1`, the Potency result in assay [2], in assay [6] and in assay [7] was “inactive” throughout. The Potency in assay [5] is 2.67 µM (active).
For the compound `Clc1ccc2ncc(-c3cccc(NC4CNC4)n3)n2c1`, the Potency entry in assay [1], in assay [4], in assay [5] and in assay [6] was “inactive” in each case.
Consider `O=C(NCCCNc1nc(Nc2cccc(NC(=O)N3CCCC3)c2)ncc1I)c1cccs1`, for which the Potency result in assay [2] was “inactive”.
Take `Cc1ccc(C(=O)Nc2cccc(C(F)(F)F)c2)cc1-c1ccc2nc(NCCN3CCOCC3)ncc2c1`: the Potency entry in assay [2], in assay [4], in assay [5], in assay [6] and in assay [7] was “inactive” each time. The Potency in assay [3] was 10.5 µM (active).
For the compound `CCOc1ccccc1OCCNC(C)Cc1ccc(OC)c(S(N)(=O)=O)c1` (centres undefined), the Potency result in assay [2], in assay [4], in assay [5], in assay [6], in assay [7] and in assay [3] was “inactive” each time.
Regarding `CN1CCN(c2ccc3nc(-c4c(N)c5c(F)cccc5[nH]c4=O)[nH]c3c2)CC1`, the Potency entry in assay [2] is “inactive”.
Consider `COC(=O)C[C@](O)(CCCC(C)(C)O)C(=O)O[C@@H]1C(OC)=C[C@]23CCCN2CCc2cc4c(cc2[C@H]13)OCO4`, for which the Potency entry in assay [1], in assay [2] and in assay [3] was “inactive” in each case.
`O=C(CCCCCCC(=O)Nc1ccc([C@H]2O[C@@H](CSc3nc(-c4ccccc4)c(-c4ccccc4)o3)C[C@@H](c3ccc(CO)cc3)O2)cc1)NO`: the activity change, negative = inhibition in assay [2] was -22.8% [at 9.73 µM]. Besides, the Potency entry in assay [4], in assay [5], in assay [6] and in assay [7] was “inactive” throughout. For the same compound, the Potency in assay [3] is 11.8 µM (active).
Take `CC(C)c1ccc(Cn2ccc3c4c(N)nc(NC5CC5)nc4ccc32)cc1`: the Potency entry in assay [1] is “inactive”. For the same compound, the Potency in assay [2] is 18 µM (active); in assay [3], 4.18 µM (active).
Take `c1nc2nc(Nc3ccc(N4CCOCC4)cc3)nc(NC3CCCCC3)c2[nH]1`: the Potency result in assay [2], in assay [4], in assay [6] and in assay [7] was “inactive” each time. Besides, in assay [5], the Potency is 0.922 µM (active).
On to `Cc1nc(N)ncc1-c1nc(N2CCOCC2)c2sc(C(C)(C)O)cc2n1`, for which the Potency result in assay [2], in assay [4], in assay [5], in assay [6] and in assay [7] was “inactive” each time. The Potency in assay [3] is 8.33 µM (active).
Take `CC(C)c1noc(N2CCC(COc3ccc(-c4ccc(S(C)(=O)=O)cc4)nc3)CC2)n1`: the Potency entry in assay [2], in assay [4], in assay [5], in assay [6] and in assay [7] was “inactive” each time.
Turning to `CN1CC[C@@H](c2c(O)cc(O)c3c(=O)cc(-c4ccccc4Cl)oc23)[C@@H](O)C1`, the Potency result in assay [1] and in assay [2] was “inactive” in each case. Besides, in assay [3], the Potency is 0.0332 µM (active).
As to `C=CC(=O)Nc1cc2c(Nc3ccc(F)c(Cl)c3)ncnc2cc1OCCCN1CCOCC1`, the Potency entry in assay [1] and in assay [2] was “inactive” in each case. Also, the Potency in assay [3] is 14.8 µM (active).
Consider `C#Cc1cccc(Nc2ncnc3cc(OC)c(OCCCCCCC(=O)NO)cc23)c1`, for which the Potency result in assay [2], in assay [4], in assay [5], in assay [6] and in assay [7] was “inactive” each time. Moreover, the Potency in assay [3] was 0.0743 µM (active).
For `C=CC(=O)Nc1cc2c(Nc3ccc(F)c(Cl)c3)ncnc2cc1C#CC(C)(C)N1CCN(C)CC1`, the Potency result in assay [1] and in assay [2] was “inactive” throughout. The Potency in assay [3] was 3.72 µM (active).
In the case of `Cc1ccc(S(=O)(=O)Nc2cc(Cl)ccc2C(=O)Nc2nc(-c3ccccc3)cs2)cc1`, in assay [1], the Potency entry is “inactive”. For the same compound, in assay [3], the Potency was 20.9 µM (active).
As for `CN[C@H]1CCc2cc(OC)c(OC)c(OC)c2-c2ccc(OC)c(=O)cc21`, the Potency result in assay [1], in assay [2] and in assay [3] was “inactive” each time.
As to `Cc1c(NC(=O)OC[C@@H]2COCCN2)cn2ncnc(Nc3ccc4c(cnn4Cc4cccc(F)c4)c3)c12`, the Potency entry in assay [2], in assay [4], in assay [5], in assay [6] and in assay [7] was “inactive” each time. Besides, in assay [3], the Potency was 1.32 µM (active).
Take `O=C(O)CCCc1c[nH]c2ccccc12`: the Potency entry in assay [2], in assay [4], in assay [5], in assay [6] and in assay [7] was “inactive” in each case.
On to `Cc1ccc(-c2ncn(-c3ccc(Nc4nccc(-c5cccc(N6CCOCC6)c5)n4)cc3)n2)cn1`, for which the Potency result in assay [2] was “inactive”. Also, the Potency in assay [3] is 0.132 µM (active).
Take `CN(C)c1nc(Cc2ccc(NC(=O)c3ccc4ccccc4c3)cc2)nc(Cl)c1CC(=O)O`: the Potency entry in assay [2], in assay [5], in assay [6], in assay [7] and in assay [3] was “inactive” throughout.
Take `O=C1CCC[C@@H]2[C@H]3CCC[N+]4([O-])CCC[C@@H](CN12)[C@@H]34` (some centres undefined): the Potency entry in assay [2], in assay [5], in assay [6] and in assay [7] was “inactive” in each case.
As for `CC(NCc1ccc2c(c1)nc(NC(=O)c1ccc(-c3cn[nH]c3)s1)n2CC(C)(C)O)C(C)(C)C` (centres undefined), in assay [3], the Potency is 0.372 µM (active).
